Source: PubChem (several laboratories)
Hits are enriched below; roughly 4.2% of the tested compounds scored in any of these assays.
DAX1 StAR inh: inhibitors of DAX1 repression of SF-1 activated StAR promoter | inhibition, % at 6.8 µM | AID 652010 | hit rate 1.1% among 370,000 | HEK293T StAR-luciferase reporter, SF-1/DAX-1 repression relief;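 active = inhibition above the mean over all tested compounds plus 3 SD, cut at about 3.6% in these data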;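 note: higher inhibition means more luminescence from relief of DAX-1 repression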
hcDAF-12 act: H. contortus DAF-12 activation, primary screen; activation, % at 6.8 µM; HEK293 hcDAF-12 lit1-tk-luc reporter, luminescence; 0% DMSO, 100% Δ7-dafachronic acid; AID 652067; hit rate 1.4% among 370,000;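 active = activation above the mean of all tested compounds plus 3 SD, cut at about 5.5% in these data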
ssDAF12 agonist: activators of S. stercoralis DAF-12 nuclear receptor; HEK293 ssDAF-12/GRIP1 lit1-tk-luc reporter, luminescence; % of 3 µM dafachronic acid response; activation, % at 6.8 µM; hit rate 1% among 370,000; AID 652126;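 active = activation above the mean over all tested compounds plus 3 SD, cut at about 0.9% in these data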
Wnt bcat act: activators of Wnt/beta-catenin signaling | hit rate 1.2% among 300,000 | activation, % at 9.35 µM | Wnt/beta-catenin reporter cell assay, activator, plate reader; in the data active = activation above about 30%, passing the limit was not always enough; inconclusive = no clear call, values can overlap the other calls
hgDAF-12 ag: hgDAF-12 agonism, primary luciferase screen; HEK293 GAL4-hgDAF12 UAS-luciferase reporter, agonist luminescence; normalized to butyrate control; activation, % at 6.8 µM; hit rate 1.8% among 370,000; AID 687014;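 active = activation above a cutoff set at the mean of all screened compounds plus 3 SD, cut at about 10% in these data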
esBAF inh: SWI/SNF esBAF complex inhibition; mouse ES cells, Bmi1-luciferase knock-in reporter, 24 h; 100% = twice the neutral-well signal; hit rate 2% among 350,000; AID 602393; reporter increase, % at 12.5 µM; in the data active = activation above about 40%; inconclusive = no clear call, values can overlap the other calls;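 note: a rise in the Bmi1 reporter signal indicates esBAF inhibition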
DAX1 inh confirm: NR0B1 (human) inhibition, confirmation; HEK293T StAR-promoter luciferase reporter, SF-1/DAX-1 repression; shares compounds with DAX1 StAR inh; AID 652134; inhibition, % at 6.8 µM; hit rate 87% among 2,400;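 active = inhibition above the average of every tested compound plus 3 SD, cut at about 3.8% in these data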;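 note: active compounds raise luminescence by relieving repression of the StAR reporter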
Target sequence (P51843 whole entry, looked up): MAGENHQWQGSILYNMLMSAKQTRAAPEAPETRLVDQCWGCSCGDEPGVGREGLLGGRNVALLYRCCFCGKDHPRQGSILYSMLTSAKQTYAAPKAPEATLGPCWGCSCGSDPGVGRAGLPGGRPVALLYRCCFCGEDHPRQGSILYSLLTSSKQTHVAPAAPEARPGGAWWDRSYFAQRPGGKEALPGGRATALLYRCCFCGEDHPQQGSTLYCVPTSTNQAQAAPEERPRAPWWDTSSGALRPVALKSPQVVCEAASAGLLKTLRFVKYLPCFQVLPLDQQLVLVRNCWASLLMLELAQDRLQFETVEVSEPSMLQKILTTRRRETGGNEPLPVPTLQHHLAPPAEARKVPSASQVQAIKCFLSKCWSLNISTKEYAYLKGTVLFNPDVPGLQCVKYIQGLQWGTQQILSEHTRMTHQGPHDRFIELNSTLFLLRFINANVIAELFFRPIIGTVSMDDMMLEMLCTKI
SF1 mutant ctr: counter-screen for DAX1 inhibitors: nonselective inhibitors with SF-1 AF2 mutant | shares compounds with DAX1 StAR inh | HEK293 StAR-luciferase, luminescence | inhibition, % at 6.8 µM | hit rate 78% among 2,400;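 active = inhibition above the mean of all tested compounds plus 3 SD, cut at about 3% in these data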
Hits are given with their value; n = inactive; u = inconclusive; x = no result given.

SMILES	DAX1 StAR inh	hcDAF-12 act	ssDAF12 agonist	Wnt bcat act	hgDAF-12 ag	esBAF inh	DAX1 inh confirm	SF1 mutant ctr
O=C(C[C@H]1C[C@H]2c3cc(NC(=O)CC4CC4)ccc3O[C@H]2[C@@H](CO)O1)NCC(F)(F)F	x	x	x	x	x	n	x	x
C[C@H]1CCCCO[C@H](CN(C)Cc2ccc3c(c2)OCO3)[C@@H](C)CN([C@@H](C)CO)C(=O)c2cc(NS(=O)(=O)c3cccs3)ccc2O1	x	x	x	x	x	n	x	x
COc1ccc(NC(=S)NC(=O)c2ccccc2)cn1	4.6	n	n	n	13.2	x	n	4.3
COc1ccc(-c2coc3cc(O)ccc3c2=O)cc1	4.9	n	n	47	n	n	11	5.1
COc1ccc(Nc2oc(COc3ccc(Cl)cc3)nc2C#N)cc1	n	n	n	n	n	x	x	x
Cc1ccc(OCC(=O)Nc2ccc(Cl)cc2)c([N+](=O)[O-])n1	6.2	n	n	41.5	11.3	62.9	10.0	7.5
C/C=C/c1ccc([C@H]2[C@@H](CNS(C)(=O)=O)N(CC3CCCC3)[C@H]2CO)cc1	x	x	x	x	x	n	x	x
Cc1ccc(C)c(NC(=S)NNC(=O)c2cc3c(s2)CCC(C)C3)c1 (configuration not stated)	n	n	n	x	n	x	x	x
C[C@@H]1CN([C@H](C)CO)C(=O)c2cc(NS(=O)(=O)c3cn(C)cn3)ccc2O[C@H]1CN(C)Cc1ccc2c(c1)OCO2	x	x	x	x	x	n	x	x
CCOc1ccc(S(=O)(=O)N2CCOCC2)cc1NC(=O)CSCc1c(C)noc1C	n	n	n	n	n	x	x	x
c1ccc2c(c1)ncn2CCCCOc1ccc2c(c1)CCC2	n	n	n	x	n	n	x	x
O=c1oc(Nc2ccccc2Cl)nc2ccccc12	4.8	n	n	n	10.7	x	10.1	3.8
O=C(CNC(=O)c1cccs1)Nc1ncccc1O	4.5	n	n	n	n	n	n	n
C[C@@H]1CN([C@H](C)CO)C(=O)c2cc(NC(=O)c3ccncc3)ccc2O[C@@H](C)CCCCO[C@H]1CN(C)Cc1ccc(C(F)(F)F)cc1	x	x	x	x	x	n	x	x
CC(C)(C)c1ccc(C(=O)NCC(=O)NNC(=O)c2ccccc2O)cc1	n	n	n	n	n	x	x	x
CCC(=O)N/C(N)=N/c1nc2ccccc2o1	n	n	n	n	n	x	x	x
CC1(C)Cc2cccc(OCC(=O)NCCc3ccccc3)c2O1	5.1	n	n	n	n	n	4.5	3.1
Cc1ccc(S(=O)(=O)N(C)CC(=O)Nc2cc(C)ccn2)cc1	4.6	n	n	38	10	66	6.8	5.2
CCOCC(=O)Nc1c(C(=O)Nc2ccc3c(c2)OCCO3)oc2ccccc12	7.0	n	n	n	n	x	6.3	3.1
C[C@H](NC(=O)C[C@H]1C[C@H]2c3cc(NC(=O)NC4CCCCC4)ccc3O[C@H]2[C@H](CO)O1)c1ccccc1	x	x	x	x	x	n	x	x
O=C(NNC(=S)Nc1cccc(Cl)c1)c1ccccc1	5.3	n	n	n	n	u	4.8	4.0
CCCNC(=O)C[C@@H]1CC[C@H]2[C@@H](COc3ccc(NC(=O)c4cccc(Cl)c4)cc3C(=O)N2C)O1	x	x	x	x	x	n	x	x
O=C(Nc1ccc2ccccc2c1)c1cccnc1	4.7	n	n	x	n	n	11	7.7
CC(C)C#Cc1cnc2c(c1)C(=O)N([C@@H](C)CO)C[C@@H](C)[C@@H](CN(C)Cc1ccccc1)O2	x	x	x	x	x	n	x	x
Cc1ccc(Cn2cc(CN3CC(N4CCN(C5CCN(C)CC5)CC4)CS3(=O)=O)nn2)cc1 (configuration not stated)	4.7	n	n	n	n	x	n	4.1
SMILES	DAX1 StAR inh	hcDAF-12 act	ssDAF12 agonist	Wnt bcat act	hgDAF-12 ag	esBAF inh	DAX1 inh confirm	SF1 mutant ctr
CN1CCC[C@H]1CCNc1ccc2c(=O)c3ccccc3n(C)c2c1	8.1	n	n	n	n	64	15	9.6
Cc1cc(C(=O)CSc2nnc(CCC(N)=O)n2C)c(C)n1C1CC1	n	n	n	n	n	n	x	x
CN(C)C(=O)C[C@H]1CC[C@H](NC(=O)Nc2cccc(F)c2)[C@@H](CO)O1	x	x	x	x	x	n	x	x
CCOC(=O)C1=C(N)n2c(s/c(=C/c3ccco3)c2=O)=C(C(=O)OC)C1c1ccco1 (configuration not stated)	n	n	n	n	n	n	x	x
Cc1ccc(NC(=O)c2ccco2)nc1	8.0	n	n	n	12.1	n	8.7	6.8
Cc1[nH]c2ccccc2c1/C=N/Nc1nc(N2CCCCC2)nc(N2CCCCC2)n1	n	n	n	n	n	x	x	x
COc1cc(NC(=O)CSc2nnc3c(C)cc4c(C)ccc(C)c4n23)c(C(=O)O)cc1OC	n	n	n	n	n	x	x	x
CCCCC[C@H](C)N1C[C@H](COCc2ccccc2)Oc2cc(N3CCC[C@@H]3COC)ccc2S1(=O)=O	5.4	n	n	n	n	x	n	n
N/C(=N\c1nc2ccccc2o1)NC(=O)c1ccccc1	n	n	n	x	n	x	x	x
COc1ccc2c(c1)C(=O)c1ccccc1CO2	n	n	n	x	n	x	x	x
O=c1cc(CN2CCN(c3cccc(C(F)(F)F)c3)CC2)nc2sccn12	n	n	n	n	n	x	x	x
Cc1cccc(NS(=O)(=O)c2ccc(C(=O)NCC3(N4CCCCC4)CCCCC3)cc2)c1C	7.3	n	n	n	n	n	9.7	6.6
COc1ccc([C@H]2CC(=O)C=C(c3cccc(OC)c3)C2)cc1	n	n	n	n	n	n	x	x
CC1CCCN(c2ccc3nc4ccccc4c(=O)n3n2)C1 (configuration not stated)	4.7	n	n	n	11	x	7.8	3.5
CCc1ccc(NC(=S)N2CCCC2)cc1	5.3	6.0	n	n	12	49	8.6	3.9
Cc1ccc(-c2csc(/C(C#N)=C(\O)CCl)n2)cc1	5.1	n	n	n	12	x	n	n
CO[C@H](CN(C)Cc1nccs1)[C@@H](C)CN([C@@H](C)CO)S(=O)(=O)c1ccc(C)cc1	x	x	x	x	x	n	x	x
CC(C)(C)NC(=O)C[C@H]1C[C@H](C(=O)N2CCCCC2)[C@@]2(CCc3ccccc3)c3[nH]c4cc(-c5ccco5)ccc4c3CCN2C1=O	6.1	n	n	n	n	n	n	n
COc1ccc(Cl)cc1C(=O)NNC(=O)COC(=O)c1cccs1	6.4	n	n	n	n	n	n	n
O=C(COC(=O)/C=C/c1ccc(Cl)cc1)NC1CCCCCC1	4.8	n	n	n	n	n	n	n
